Screening data deposited in PubChem BioAssay by Broad Institute.
This is a sample that favours compounds with a hit; in the whole collection about 6.7% have one here.
C diff HTS: C. difficile growth inhibition; Clostridium difficile clinical isolate growth, OD600, 24 h; stronger effect = lower value; growth activity, negative = inhibition, % at 16 µg/mL (by protocol); hit rate 0.25% among 86,000; AID 1259249;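 active = mean growth activity at or below -80% and every replicate also at or below -80%; inconclusive = mean at or below -80% but some replicate above -80%; inactive = mean growth activity above -80%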;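 note: 0% = DMSO wells and -100% = levofloxacin 16 µg/mL wells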
T cruzi growth: T. cruzi proliferation inhibition | T. cruzi beta-gal in NIH3T3, GalScreen luminescence, 90 h | inhibition, % at 8.34 µM | hit rate 5.9% among 77,000 | AID 624255;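 active = mean inhibition above about 93%, with at least 55% of replicates each passing it, limit read from the data, passing the limit was not always enough; inconclusive = only one of those two conditions holds; inactive = neither condition holds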
Pf Dd2 inh: inhibitors of Plasmodium falciparum Dd2 growth; P. falciparum Dd2 growth, SYBR Green, 72 h; stronger effect = lower value; activity change, % at 10 µM; hit rate 2.3% among 94,000; AID 1159554; in the data active = activity change below about -80%; inconclusive = no clear call, values can overlap the other calls
Numbers without * were called inactive; ! = not confirmed by another sample.

Screening C[C@@H]1CN([C@@H](C)CO)C(=O)c2cc(-c3cccnc3)cnc2O[C@@H]1CN(C)C(=O)Nc1ccccc1 returned C diff HTS -3, T cruzi growth 25 and Pf Dd2 inh 14.
For CCC(=O)N(C)C[C@H]1Oc2cc(C#CC(C)C)ccc2S(=O)(=O)N([C@@H](C)CO)C[C@@H]1C the results were C diff HTS -9, T cruzi growth 29 and Pf Dd2 inh -17.
CC(C)(C)OC(=O)COc1cccc(C(=O)CCN2CCOCC2)c1 was read as C diff HTS -15.
Screening CN1c2ccc(Br)cc2[C@H]2[C@H](CCN2C(=O)Nc2ccc(F)cc2)[C@H]1CO returned C diff HTS 2, T cruzi growth 72 and Pf Dd2 inh -52.
Screening C[C@@H]1CN([C@H](C)CO)C(=O)c2cc(NC(=O)Nc3cccc4ccccc34)ccc2O[C@@H](C)CCCCO[C@H]1CN(C)Cc1ccc(C(F)(F)F)cc1 returned C diff HTS 9, T cruzi growth 123 and Pf Dd2 inh -85*.
Screening C[C@@H]1CN([C@@H](C)CO)C(=O)c2cc(NC(=O)Nc3ccc(F)cc3)ccc2O[C@@H](C)CCCCO[C@@H]1CN(C)C(=O)Nc1ccc2c(c1)OCO2 returned C diff HTS 3 and Pf Dd2 inh -89*.
C[C@@H]1CN([C@H](C)CO)C(=O)c2cc(NC(=O)CCC(F)(F)F)ccc2O[C@H]1CN(C)C(=O)Nc1ccc2c(c1)OCO2 was read as C diff HTS -2, T cruzi growth 22 and Pf Dd2 inh 2.
Screening COc1ccc(NC(=O)N[C@H]2CC[C@H](CCNC(=O)c3ccccc3F)O[C@@H]2CO)cc1 returned C diff HTS -2, T cruzi growth -11 and Pf Dd2 inh -10.
`O=C(C[C@@H]1C=C[C@@H](NS(=O)(=O)c2ccc(F)cc2)[C@H](CO)O1)NCCc1ccncc1` gave C diff HTS 12, T cruzi growth 12 and Pf Dd2 inh 31.
For C[C@H]1CN([C@@H](C)CO)C(=O)c2cccc(NS(C)(=O)=O)c2O[C@H]1CN(C)S(=O)(=O)c1cn(C)cn1 the results were C diff HTS -4, T cruzi growth 87 and Pf Dd2 inh -3.
Screening CCc1cnc(N2[C@@H](C#N)[C@H](c3ccc(-c4cccc(F)c4)cc3)[C@@H]2CO)s1 returned C diff HTS -37, T cruzi growth 83 and Pf Dd2 inh -13.
For COc1cccc(CN2C[C@@H]3N[C@H](C2)C3c2ccc(-c3ccccc3OC)cc2)c1 (stereo not given in full) the results were C diff HTS -97*! and Pf Dd2 inh -28.
`COc1cc(CN2CC3(CN(C(=O)Nc4c(C)noc4C)C3)c3c([nH]c4cc(OC)ccc34)[C@@H]2CO)cc(OC)c1` gave C diff HTS -1 and Pf Dd2 inh -85*.
CCCN(C)C[C@H]1OCCCC[C@@H](C)Oc2ccc(NC(=O)NC(C)C)cc2C(=O)N([C@H](C)CO)C[C@@H]1C was read as C diff HTS 3, T cruzi growth 52 and Pf Dd2 inh -41.
`C[C@H](CO)N1C[C@H](C)[C@@H](CN(C)Cc2ccc(Oc3ccccc3)cc2)Oc2ccc(NC(=O)C3CC3)cc2CC1=O` gave C diff HTS 14, T cruzi growth 83 and Pf Dd2 inh -1.
CN(C)c1ccc2c(c1)[C@H]1C[C@H](CC(=O)NCc3ccncc3)O[C@H](CO)[C@H]1O2 was read as T cruzi growth 40 and Pf Dd2 inh 14.
For C[C@H](CO)N1C[C@H](C)[C@@H](CN(C)C(=O)Nc2ccc(F)cc2)OCc2ccccc2-c2c(n(C)c3ccccc23)C1=O the results were C diff HTS 0, T cruzi growth 47 and Pf Dd2 inh -92*.
For C[C@@H]1CCCCO[C@@H](CN(C)S(=O)(=O)c2ccc(Cl)cc2)[C@@H](C)CN([C@H](C)CO)C(=O)c2cc(NC(=O)Nc3ccc4c(c3)OCO4)ccc2O1 the results were C diff HTS 13, T cruzi growth 72 and Pf Dd2 inh -88*.
`C[C@@H]1CN([C@H](C)CO)S(=O)(=O)c2ccc(C#Cc3ccccc3)cc2O[C@@H]1CN(C)C(=O)C1CC1` gave C diff HTS 4, T cruzi growth 48 and Pf Dd2 inh -82*.
C[C@H]1CN([C@@H](C)CO)C(=O)c2c(c3ccccc3n2C)-c2ccccc2CO[C@H]1CN(C)S(=O)(=O)c1ccc(F)cc1 was read as T cruzi growth 48 and Pf Dd2 inh -87*.
For COc1ccc(S(=O)(=O)Nc2ccc3c(c2)CC(=O)N([C@H](C)CO)C[C@@H](C)[C@@H](CN(C)Cc2ccc(C(=O)Nc4ccccc4N)cc2)O3)cc1 the results were C diff HTS 0, T cruzi growth 65 and Pf Dd2 inh -85*.
For C[C@@H]1CN([C@H](C)CO)C(=O)c2cc(NC(=O)Nc3cccc4ccccc34)ccc2O[C@@H](C)CCCCO[C@H]1CN(C)S(=O)(=O)c1ccc(Cl)cc1 the results were C diff HTS 5, T cruzi growth 23 and Pf Dd2 inh inconclusive.
